According to paper PMC4336329 (PLoS ONE, 2015):
The whole screen tested about 310,000 compounds, of which about 2,200 (0.71%) showed an effect of 50% or more. Effects have a minus sign here. This is one part of a sample in which strong results are shown more often than they occur.

molecular target: human ether-à-go-go-related gene (hERG) potassium channel (human, UniProt Q12809); test: primary screen, population patch clamp on CHO cells stably expressing hERG; higher = less effect of the substance
Sequence (Q12809 whole entry, looked up): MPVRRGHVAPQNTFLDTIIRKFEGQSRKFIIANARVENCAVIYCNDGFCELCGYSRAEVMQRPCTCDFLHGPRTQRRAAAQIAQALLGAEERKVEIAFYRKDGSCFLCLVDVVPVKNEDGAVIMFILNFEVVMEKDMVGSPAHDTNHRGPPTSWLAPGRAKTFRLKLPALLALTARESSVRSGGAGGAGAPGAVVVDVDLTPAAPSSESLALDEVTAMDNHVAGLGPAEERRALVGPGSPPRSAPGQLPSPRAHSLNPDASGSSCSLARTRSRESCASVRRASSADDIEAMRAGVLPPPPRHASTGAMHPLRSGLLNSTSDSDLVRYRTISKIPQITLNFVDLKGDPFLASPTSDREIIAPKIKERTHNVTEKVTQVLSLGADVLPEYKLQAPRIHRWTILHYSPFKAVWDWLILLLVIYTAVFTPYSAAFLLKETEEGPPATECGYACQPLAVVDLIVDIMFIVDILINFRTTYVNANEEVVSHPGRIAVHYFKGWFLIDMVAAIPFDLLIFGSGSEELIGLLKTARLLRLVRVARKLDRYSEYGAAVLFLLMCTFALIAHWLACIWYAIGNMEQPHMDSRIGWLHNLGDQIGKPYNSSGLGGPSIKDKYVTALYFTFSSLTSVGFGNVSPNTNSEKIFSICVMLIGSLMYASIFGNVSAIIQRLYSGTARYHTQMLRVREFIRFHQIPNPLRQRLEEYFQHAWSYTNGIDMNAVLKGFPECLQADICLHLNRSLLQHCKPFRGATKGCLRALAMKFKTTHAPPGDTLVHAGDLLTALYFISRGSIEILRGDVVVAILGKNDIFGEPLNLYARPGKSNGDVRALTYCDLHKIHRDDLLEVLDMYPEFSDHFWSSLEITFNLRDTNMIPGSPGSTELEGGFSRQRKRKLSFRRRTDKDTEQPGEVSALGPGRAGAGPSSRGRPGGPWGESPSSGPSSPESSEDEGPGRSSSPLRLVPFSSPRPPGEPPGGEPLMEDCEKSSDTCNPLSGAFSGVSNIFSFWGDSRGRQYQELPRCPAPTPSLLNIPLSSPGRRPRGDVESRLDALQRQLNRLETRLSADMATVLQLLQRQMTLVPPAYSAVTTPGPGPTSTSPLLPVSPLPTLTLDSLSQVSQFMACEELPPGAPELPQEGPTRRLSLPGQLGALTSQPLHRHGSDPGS

SMILES	hERG current change (%, negative = inhibition) at 1uM
COc1ccc(Nc2nc(N)nc(CN3CCN(c4ccc(F)cc4)CC3)n2)cc1	-19.3%
CCOc1ccc(S(=O)(=O)N(CC(=O)NCc2cccnc2)c2ccc(C)cc2)cc1	-52.4%
O=C(NCCS(=O)(=O)N1CCN(c2ccccc2F)CC1)C1CC(=O)N(c2ccc(F)cc2)C1 (stereo not drawn)	5.78%
COc1cc(OC)cc(C(C)=O)c1	14.7%
OC(CN1CCN(c2ccc(F)cc2)CC1)c1ccc(Cl)cc1 (stereo not drawn)	2.87%
Cc1ccc(C2=CC(=O)C[C@H](c3ccc(F)cc3)C2)cc1	14.5%
COc1ccccc1/C=C/CN1CCC(Oc2ccc(C(=O)N3CCCCC3)cc2)CC1	7.23%
Cc1ccc(-n2c(C)cc(C(=O)CSc3nnc4ccccn34)c2C)cc1	0.977%
N#Cc1ccccc1OCC(=O)OCC(=O)c1c[nH]c2ccccc12	7.92%
CCCOC(=O)CCCN1C(=O)/C(=C2\SC(=S)N(CCCC(=O)OCCC)C2=O)SC1=S	16%
CN(C)CCCOC(=O)c1cc2ccccc2o1.Cl	13%
Cc1ccc(CNC(=O)N2CCN(c3ccc(C)cc3)CC2)cc1	14.1%
CCCCCCCCCCOC(=O)Cn1c(COc2cccc(C)c2)[n+](C)c2ccccc21.[Cl-]	-43.9%
CCCCn1c(N)c(N(CCC(C)C)C(=O)C2=COCCO2)c(=O)[nH]c1=O	5.25%
CCNc1nc(N)nc(Oc2ccc(OCCOc3ccccc3)nn2)n1	8.36%
Cc1[nH]c(=O)[nH]c(=O)c1S(=O)(=O)N1CCC(C(=O)NC(C)c2ccccc2)CC1 (stereo not drawn)	7.35%
COc1ccc2c(c1)c1c3n2CCN(C)C3=NCC1.Cl	-54.9%
Cc1[nH]ccc(=O)c1OCc1c(F)cccc1Cl	12.8%
c1ccc(CNCc2ccc3c(c2)OCO3)nc1	11%
COc1ccc(-n2c(Cc3cccn3C)nnc2SCC(=O)Nc2cc(Cl)ccc2OC)cc1	-50.9%
O=C1N(Cc2cccc(Cl)c2)C[C@@H]2C[C@@H](c3cccc4cccnc34)N3CCC[C@@]123	-63.8%
CN1CCCN(C(=O)c2ccc(Cl)s2)CC1	-50.5%

SMILES	hERG current change (%, negative = inhibition) at 1uM
CC(C)=CCN1CCN(Cc2cccn2-c2nccs2)CC1CCO (stereo not drawn)	-1.62%
COCCn1c(SCC(=O)c2c(N)n(C3CC3)c(=O)[nH]c2=O)nnc1-c1ccc(Cl)cc1	13.5%
C=CCN(CC(O)c1cccc([N+](=O)[O-])c1)C(C)CCc1ccccc1.Cl (stereo not drawn)	-9.83%
CS(=O)(=O)N1CCN(C2CCN(Cc3ccccc3)CC2)CC1	7.88%
COCc1ccc(C(=O)N(C)CC2CCCN(CCc3ccc(OC)cc3)C2)o1 (stereo not drawn)	-38.5%
CCCCN(C(=O)c1cc(OC)c(OC)c(OC)c1)C1=CC2CCC(C1)N2C.Cl (stereo not drawn)	8.68%
CC1CCN(CC(=O)Nc2ccccc2C(=O)NC2CC2)CC1	5.31%
CN1CCN(c2ccc(CNS(=O)(=O)Cc3cccc(C(F)(F)F)c3)cc2)CC1	7.74%
CC(=O)[O-].[K+].c1ccc2c(c1)OCCOCCOc1ccccc1OCCOCCO2	-80.7%
O=C(N/C(=C\c1cccc([N+](=O)[O-])c1)C(=O)N1CCOCC1)c1ccc([N+](=O)[O-])cc1	-2.31%
COCCn1c(=N)c(C(=O)NCCc2ccc(OC)cc2)cc2c(=O)n3cccc(C)c3nc21	-95.4%
O=C(CCCc1ccccc1)N1CCN(C2CCCCC2)CC1	-23.6%
CCOC(=O)C1(CCc2ccccc2)CCN(Cc2ccc(NC(C)=O)cc2)CC1	-72.5%
COc1ccc2c(c1)[nH]c1c(=O)n(CCN3CCCC3)cnc12	-17.4%
COc1ccc(F)cc1C(=O)C1CCCN(Cc2ccc(Oc3ncccn3)cc2)C1 (stereo not drawn)	-34.8%
COc1ccccc1C(=O)Nc1ccnn1C1CCN(Cc2cnn(C)c2)CC1	-27%
CCOC(=O)C1(Cc2cccc(OC)c2)CCN(CC2CC=CCC2)CC1 (stereo not drawn)	-50.6%
COc1ccccc1OCc1ccc(C(=O)NN)cc1	5.11%
CCCn1c(N2CCN(CC(=O)Nc3ccc4c(c3)OCCO4)CC2)nc2ccccc21.Cl	-29.2%
COc1cccc(Nc2ncc(C#N)c(N)n2)c1	12.9%
COCCn1c(=N)c(C(=O)NCc2ccco2)cc2c(=O)n3ccccc3nc21	-88%
O=C(O)c1cn(Cc2ccccc2)c2ccc(Cl)cc2c1=O	-84.4%

SMILES	hERG current change (%, negative = inhibition) at 1uM
CCOc1ccc(CN2CCN(Cc3ccon3)CC2CCO)cc1 (stereo not drawn)	-33.5%
CC[C@@H]1CN(C)[C@H]2Cc3c([nH]c4ccccc34)C(=O)C[C@@H]1[C@@H]2C(=O)OC	11.8%
FC(F)(F)c1cccc(N2CCN(C(=S)NCC3CCCO3)CC2)c1 (stereo not drawn)	4.59%
COCC(=O)N1CCN(c2ccc([N+](=O)[O-])cc2)CC1	-31.5%
CCSc1nnc(-c2ccc(OC)cc2)o1	3.96%
Cc1c(N=C/C=C2\N(C)c3ccccc3C2(C)C)c(=O)n(-c2ccccc2)n1C	-15.5%
CCOC(=O)c1c(NC(=S)Nc2ccccc2)sc2c1CCN(CCc1ccccc1)C2	2.54%
Cc1ccc2[nH]c3c(=O)n(CCN4CCOCC4)cnc3c2c1	6.2%
Cc1ccc(C(=O)N/C(=C/c2ccc(-c3cccc([N+](=O)[O-])c3)o2)C(=O)NC(C)(C)C)cc1	-0.682%
Cc1ccc2[nH]c(=O)c(CN(CCCN(C)C)C(=O)Nc3ccc(Cl)cc3)cc2c1	-62.7%
O=C(Nc1ccnn1C1CCN(CCCc2ccccc2)CC1)c1ccccc1	-70.9%
CCOC(=O)c1oc2ccccc2c1CSc1nnnn1-c1ccc(C)cc1	5.36%
COc1ccc(NC(=O)N2CCC(CO)(CC3CCCCO3)CC2)c(OC)c1 (stereo not drawn)	9.96%
CN1/C(=C\C=Nc2ccc3ccccc3c2)C(C)(C)c2ccccc21	-75.1%
COc1ccccc1C(=O)NNC(=O)c1ccccc1	9.59%
O=S(=O)(NCC(c1cccnc1)N1CCN(Cc2ccccc2)CC1)c1ccc(Cl)cc1 (stereo not drawn)	-60.6%
O=C(NCC(c1cccs1)N1CCOCC1)c1cc(S(=O)(=O)N2CCOCC2)c(Cl)cc1Cl (stereo not drawn)	6.08%
Cc1cc(Cl)ccc1OCCCC(=O)N1CCN(C(=O)c2ccco2)CC1	-59.1%
Cc1cccc2c1-c1sc(C(=O)NCCCN3CCCC(C)C3)cc1CO2 (stereo not drawn)	16.2%
CCN(CC)/C(N)=N/c1nc(C)cc(C)n1	3.23%
CCOC(=O)c1[nH]c2ccc(OC)cc2c1NC(=O)CCN1CCN(Cc2ccccc2)CC1	-36%
CC1CCC(NC(=O)CN2CCCN(Cc3ccc(F)cc3Cl)C2=O)CC1 (stereo not drawn)	8.34%

SMILES	hERG current change (%, negative = inhibition) at 1uM
COc1cccc(-c2nc3n(n2)C(c2ccc4c(c2)OCO4)C(C(N)=O)=C(C)N3)c1 (stereo not drawn)	6.43%
O=C(Nc1ccnn1C1CCN(C2CCOCC2)CC1)c1cccc(F)c1	1.92%
COc1ccc(-c2nc(CN3CCN(Cc4ccccc4)CC3)c(C)o2)cc1	4.17%
CC(C)C(NC(=O)OCc1ccccc1)C(=O)OCC(=O)NC1CC1 (stereo not drawn)	11.3%
Cc1ccc(CN2CCN(Cc3ccc(C)s3)CC2CCO)cc1 (stereo not drawn)	-67.3%
S=c1[nH]nc(-c2ccc(Cl)cc2)n1-c1ccc(Cl)cc1	9.56%
CCOC(=O)CNC(=O)CSc1nnnn1-c1ccc(C)c(C)c1	0.993%
COc1ccc(N2CCN(CC(O)COC(c3ccc(F)cc3)c3ccc(F)cc3)CC2)cc1.O=C(O)C(=O)O (stereo not drawn)	-74%
CCOC(=O)Cc1nc2ccccc2o1	9.03%
Cc1cccnc1-n1c(C)nc2ccccc2c1=O	7.55%
COc1ccc(-n2nc(C(=O)NCC(=O)N3CCCCC3)c3ccccc3c2=O)c(OC)c1	15.2%
C/C(=N\NC(=O)CN1CCN(Cc2ccccc2)CC1)c1ccncc1	-3.1%
CCN(CC)S(=O)(=O)c1cc(NC(=O)C(C)N2CCc3ccccc32)ccc1C (stereo not drawn)	9.99%
COc1ccc(N(C(=O)c2ccccc2OC)C2C=CS(=O)(=O)C2)c(OC)c1 (stereo not drawn)	14.4%
COc1cccc(CC2(CO)CCCN(Cc3ccc(-c4ccco4)cc3)C2)c1 (stereo not drawn)	9.67%
COC(=O)c1sc(NC(=S)NC(=O)c2ccccc2F)nc1C	2.7%
Cc1ccc(NC(=S)N2CCN(c3ccccn3)CC2)c(C)c1	12.7%
CCC(=O)c1ccc(OCC(O)CN2CCCCC2)cc1.Cl (stereo not drawn)	3.96%
COc1ccc(/C=C2\SC(=S)N(CCC(=O)N3CCCCC3)C2=O)cc1	-2.37%
O=C(CN1C(=O)CCC1=O)Nc1nc(-c2nc3ccccc3s2)cs1	-4.37%
Cc1ccc2nc3c(cc(C(=O)NCC4CCCO4)c(=N)n3CCCOC(C)C)c(=O)n2c1 (stereo not drawn)	-72.5%
